Assay outcomes: PubChem, Broad Institute
aSyn UTR act: Activators via SNCA 5'UTR binding, MLPCN; alpha-synuclein 5'UTR reporter, activators screen; activity score, % (tested at 7.5 µM), hits read low; 300,000 compounds, 7.1% hits; in the data active means activity score below about -60%
An asterisk follows results filed as active. A selection follows.

SMILES	aSyn UTR act
COc1ccc(OC)c(-c2cc(C(=O)Nc3c(C)nn(Cc4ccccc4)c3C)no2)c1	61.0
CCC(=O)Nc1cccc(-c2cn3ccccc3n2)c1	-89.3*
CCCCc1nnc(NC(=O)c2oc3ccccc3c2C)s1	-96.0*
Fc1ccc(Nc2ccnc(Nc3ccc(F)cc3)n2)cc1	-93.5*
Cn1c(=O)c(C(=O)NCc2ccccc2)c(O)c2ccccc21	-74.0*
O=C(N/N=C/c1ccc(OCc2ccccc2)cc1)c1cccs1	-115.9*
COc1cc(OC)c(C(=O)Nc2cccc(C(C)=O)c2)cc1OC	-78.2*
Nc1c(C(=O)c2ccccc2)sc2nsc(SCCN3CCOCC3)c12	-157.1*
CCCCOc1ncnc2c1[nH]c1ccccc12	-81.5*
COC(=O)Cn1ncc2c(C)n(Cc3ccccc3)c(C)c2c1=O	-122.7*
CC1CCc2c(sc(/N=C/N(C)C)c2C#N)C1 (stereo not drawn)	-80.4*
Cc1conc1NC(c1cccs1)c1ccc2cccnc2c1O (stereo not drawn)	66.3
CCCN1C(=O)S/C(=C/c2ccc(N3CCOCC3)o2)C1=O	-82.6*
Cc1ccc(O)c(C(=O)c2cnn(-c3ccccc3)c2)c1	-67.7*
COc1ccc(OCc2cccc(C(=O)O)c2)cc1	127.6
CC(=O)Nc1ccc(OCc2nnc(-c3ccc(Cl)cc3)o2)cc1	-95.6*
COCCCNC(=O)c1cc2c(-c3ccc(Cl)cc3)nn(C)c2s1	-71.6*
Cc1cc(NCCCn2ccnc2)n2nc(C)c(-c3ccccc3)c2n1	-139.5*
N#C/C(=C\c1ccc(F)cc1)c1nc(-c2ccco2)cs1	-166.9*
C/C(=N\Nc1cccc2cccnc12)c1ccc[nH]1	-122.6*
CCN(CC)c1ccc(NC(=S)Nc2ccc(F)cc2)cc1	-91.2*
Cc1ccccc1C(=O)NC(CC(C)C)C(=O)OCc1cc(=O)n2cc(Br)ccc2n1 (stereo not drawn)	-72.8*
O=C(NC(=S)Nc1cc(Cl)ccc1O)c1cccc(Br)c1	-80.9*
Cc1nc(NC(=O)c2cc3ccccc3o2)ccc1Br	-160.2*
COc1cccc(Nc2nc(-c3ccc(O)cc3)cs2)c1	-191.1*
SMILES	aSyn UTR act
S=C(NCc1ccco1)Nc1ccc(Br)cc1Cl	-141.0*
O=C(O)c1ccccc1OCc1nc2ccccc2s1	-145.7*
Cc1cc(C)cc(N=c2c([N+](=O)[O-])nn(-c3cccc(Cl)c3)n2O)c1	-65.5*
Cc1cccc(C(=O)Nc2ccc(N3CCN(S(C)(=O)=O)CC3)cc2)c1	-84.1*
CN1CCN(S(=O)(=O)c2cccc(C(=O)Nc3sc4c(c3-c3nc5ccccc5[nH]3)CCCC4)c2)CC1	-108.5*
CCOc1ccc(NC(=O)CN(C)c2ccc(S(=O)(=O)N(C(C)C)C(C)C)cn2)cc1OCC	60.8
O=C(CCl)N(C/C=C/c1ccccc1)c1ccc2c(c1)OCCO2	-80.6*
Cc1ccc(NC(=O)C(=O)c2c[nH]c3ccccc23)cc1	-169.4*
O=C(CN1C(=O)C2C3C=CC(C4CC34)C2C1=O)Nc1cnc2ccccc2c1 (stereo not drawn)	-83.2*
COC(=O)c1ccc2nc(NC(=O)COC(=O)CSc3nc(C)cc(C)n3)sc2c1	-87.8*
CC(OC(=O)c1ccc2c(c1)OCCO2)C(=O)c1ccccc1 (stereo not drawn)	-133.1*
CCOC(=O)C1(Cc2ccccc2C)CCCN(C(=O)c2sccc2C)C1 (stereo not drawn)	-69.9*
COc1ccc(C(=O)Nc2cc(Cl)ccc2Cl)c(OC)n1	-90.5*
Cc1ccc(NC(=O)c2nc3nccc(C)n3n2)c(C)c1	-63.7*
COc1ccc(Nc2cc3n(c(=O)n2)CCc2cc(OC)c(OC)cc2-3)c(C)c1	80.1
N/C(Cc1ccc(Cl)cc1Cl)=N\OC(=O)c1ccccc1F	-71.7*
C/C(=N\Nc1ccccc1[N+](=O)[O-])c1ccccc1O	-220.8*
Cc1ccccc1OCc1nc(-c2ccc(NC(=O)c3ccc4c(c3)OCO4)cc2)no1	-108.6*
c1ccc(-c2ccc(-n3ccnc3)cc2)cc1	-80.8*
O=[N+]([O-])c1cccc(/C=N/Nc2nccnc2Cl)c1	-147.5*
CC(C)(C)c1cc(NC(=O)c2cc(F)c(F)c(F)c2F)no1	-62.6*
COc1ccc(N2CCN(C(=O)C3(C)CC3(Cl)Cl)CC2)cc1 (stereo not drawn)	-82.1*
CCSc1nnc(-c2ccccc2N)c(=O)[nH]1	-67.5*
Cc1ccc(-c2cc(-c3ccc(F)cc3)n[nH]2)c(O)c1	-86.2*
COc1ccccc1C(=O)Nc1cc2ccccc2oc1=O	-172.2*
SMILES	aSyn UTR act
Cc1ccc(NC(=O)OC(C)CNC(=O)Oc2cccc(C)c2)cc1 (stereo not drawn)	-93.0*
CN(C)S(=O)(=O)c1cccc(NC(=O)/C=C/c2ccccc2[N+](=O)[O-])c1	-65.4*
Cc1cccc(OCCCn2c(CO)nc3ccccc32)c1	-84.4*
O=c1[nH]c(COc2ccccc2)nc2ccccc12	-69.7*
Cc1csc(SCc2nnc(-c3ccccc3Br)o2)n1	-88.0*
NS(=O)(=O)c1cc2c(cc1Cl)NC(C1C[C@H]3C=C[C@@H]1C3)NS2(=O)=O (stereo partly drawn)	-79.7*
COc1cc(/C=C/c2nc3ccccc3c(=O)[nH]2)ccc1OC(F)F	-195.0*
COC(=O)c1cccc(NC(=O)/C=C/c2ccc3c(c2)OCO3)c1	102.3
Cc1ccc(C2Cc3cc(O)c(O)cc3CN2)cc1 (stereo not drawn)	89.0
CCCCC(=O)N1CCN(c2nc3ccc(Br)cc3s2)CC1	-102.4*
Cc1nc2sc(C(=O)c3ccccc3)c(N)c2c(C)c1C	-67.8*
Cn1ccnc1SCC(=O)c1c[nH]c2ccccc12	-160.0*
CCn1c(O)c(N=NC(=O)c2cccs2)c2ccccc21	-67.3*
O=C(COc1ccccc1)Nc1ccc(NC(=O)c2ccco2)cc1	-65.3*
CCC(=O)Nc1nc(-c2ccc3c(c2)CC(C)N3S(C)(=O)=O)cs1 (stereo not drawn)	-70.0*
CCOC(=O)C1(Cc2ccccc2Cl)CCN(C(=O)c2cc(C)on2)CC1	-83.5*
C/C(=N/NC(=O)c1cccs1)c1cccc(N)c1	-86.4*
Cc1ccc(C(C)C)c(OCc2ccc(C(=O)N/N=C/c3ccc(O)cc3O)cc2)c1	95.8
COC(=O)CCC(=O)c1oc2ccc(Br)cc2c1N	-82.7*
COc1cc2ccccc2cc1C(=O)Nc1sc2c(c1C(N)=O)CCN(C(C)C)C2	102.4
O=C(OCn1ncc(Br)c(Br)c1=O)c1c(F)cccc1F	60.6
CC(C)COc1ncnc2c1sc1nc3c(cc12)COC(C)(C)C3	-117.4*
N#CCC(=O)N/N=C\c1ccc(OC/C=C/c2ccccc2)cc1	-146.3*
Cc1ccc(-c2csc(/C(C#N)=C(\O)CCl)n2)cc1	-96.0*
CCSc1nc2ccccc2n1C(=O)/C=C\c1ccc(OC)c(OC)c1	-112.1*
SMILES	aSyn UTR act
CSc1n[nH]c(-c2ccc(C(F)(F)F)cc2)n1	-68.1*
Cc1cc(NC(=O)c2oc3ccccc3c2C)ccc1-n1cnnn1	-123.6*
CNc1nnc(-c2cc3ccccc3oc2=O)s1	-78.2*
O=C(NCc1ccco1)c1cc2c(s1)CCCCC2	-217.8*
Cc1ccc2cc3cc(C(=O)NC4CC4)oc3nc2c1	-133.6*
COC(=O)c1ccccc1OCCCOc1ccc(C=O)cc1OC	-106.7*
COc1cccc(/C=N/NC(=O)c2[nH]nc3c2CCc2ccccc2-3)c1	-68.6*
Cc1c(/C=C/C(=O)c2ccc(C(C)C)cc2)cnn1C	-91.6*
